# The source made the active and inactive calls. Unless noted, no stated cut-off is given here; in the data, active means inhibition above about 80%; inactive means the rest.
# Assays:
# [1] = growth inhibition, single agent or in combination, cell-based, chromothripsis tumors, cisplatin or BGB combos (AID 1671449); conditions: LFS_MB_P medulloblastoma cells;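 further: cells exposed for 96 hours; 0% = vehicle DMSO and 100% = killing by high DMSO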
# [2] = growth inhibition, single agent and combos, cell-based, chromothripsis tumors, cisplatin or BGB combos (AID 1671450); conditions: HDN33 neuroblastoma cells, stronger effect = higher value;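 further: cells exposed to compound for four days; 0% = vehicle DMSO and 100% = cell killing by high DMSO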
# [3] = growth inhibition, single agents and combos, ICB984, cell-based, cisplatin or BGB combos, synergistic combos for chromothripsis tumors (AID 1671451; call rule not given here;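 further: cells exposed for 96 hours before readout; 0% = vehicle DMSO and 100% = killing by high DMSO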); conditions: ICB984 medulloblastoma cells, drug combinations, stronger effect = higher value
# [4] = growth inhibition, single agents and combos, LFS_MB_1R, cell-based, cisplatin or BGB combos, synergistic combos for chromothripsis tumors (AID 1671452); conditions: LFS_MB_1R medulloblastoma cells, stronger effect = higher value;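 further: cells exposed for 96 hours before readout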
# [5] = growth inhibition, single agents and combos, HTB85, cell-based, BGB or cisplatin IC20 combos, synergistic combos for chromothripsis tumors (AID 1671453); conditions: HTB85 osteosarcoma cells, drug combinations, stronger effect = higher value;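 further: cells exposed for 96 hours before readout; 0% = vehicle DMSO and 100% = high DMSO killing control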
# [6] = growth inhibition, single agents and combos, CRL2098, cell-based, BGB or cisplatin IC20 combos, synergistic combos for chromothripsis tumors (AID 1671454); conditions: CRL2098 osteosarcoma cells, drug combinations, stronger effect = higher value;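 further: cells exposed for 96 h before readout; 0% = vehicle DMSO and 100% = killing by high DMSO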
# [7] = growth inhibition, single agents and combos, HD-MB03, cell-based, BGB or cisplatin IC20 combos, synergistic combos for chromothripsis tumors (AID 1671455; in the data active means inhibition above about 83%;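 further: 0% = vehicle DMSO and 100% = high DMSO as cytotoxic control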); conditions: HD-MB03 medulloblastoma cells, stronger effect = higher value
# [8] = growth inhibition, single agents and combos, UWB1.289, cell-based, BGB or cisplatin combos, synergistic combos for chromothripsis tumors (AID 1671456); conditions: UWB1.289 ovarian carcinoma cells, stronger effect = higher value;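 further: cells exposed to compound for four days; 0% = vehicle DMSO and 100% = killing by high DMSO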
# [9] = growth inhibition, single agents and combos, LFS_MB_2R, cell-based, cisplatin combos, synergistic combos for chromothripsis tumors (AID 1671457); conditions: LFS_MB_2R medulloblastoma cells, stronger effect = higher value;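 further: cells exposed to compound for four days before readout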
# [10] = growth inhibition, MDA-MB-436, cell-based, BGB or cisplatin combos, synergistic combos for chromothripsis tumors (AID 1671458; call rule not given here;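 further: cells exposed for 96 hours; 0% = vehicle DMSO and 100% = killing by high DMSO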); conditions: MDA-MB-436 breast carcinoma growth inhibition, drug combinations, stronger effect = higher value
# [11] = UWB1.289_BRCA1 ovarian cancer growth, cell-based, BGB or cisplatin combinations (AID 1671459); conditions: UWB1.289 BRCA1 ovarian carcinoma, drug combinations, stronger effect = higher value
# [12] = drug combination toxicity in non-malignant astrocytes – cell-based, BGB or cisplatin IC20 combos, cytotoxicity control for chromothriptic childhood tumor combination screen (AID 1671460); conditions: Human astrocytes, viability inhibition, drug combinations, at 0.5 µM, stronger effect = higher value;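 further: cells exposed to compounds for 96 hours before viability readout; 0% = vehicle and 100% = killing control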
# [13] = BT084 cell growth, single and combined drugs, ICGC_MB145, cisplatin and BGB IC40 combos (AID 1671461); conditions: BT084 medulloblastoma cells, drug combinations, stronger effect = higher value;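 further: cells exposed to drugs for 96 hours; 0% = vehicle DMSO and 100% = high DMSO full killing control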
# [14] = RCMB18 cell growth, single agent and combined, cisplatin and BGB IC40 combos (AID 1671462); conditions: RCMB18 medulloblastoma cells, stronger effect = higher value;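 further: cells exposed to compound for four days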
# [15] = CRL1545 cell growth, single agent and combined, cisplatin and BGB IC20 combos (AID 1671464); conditions: CRL1545 osteosarcoma cells, stronger effect = higher value;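 further: cells exposed to compound for 96 hours before readout; 0% = vehicle DMSO and 100% = high DMSO killing control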
# [16] = measured here: combination with BGB IC40, at 0.05 µM
# [17] = measured here: with BGB IC20 combination, at 0.5 µM
# [18] = measured here: with cisplatin IC20 combination, at 0.5 µM
# [19] = measured here: combination with cisplatin, at 0.5 µM
# [20] = measured here: combination with cisplatin, at 5 µM
compound,measurement,setting,value
COc1ccc(C(=O)CC2(O)C(=O)Nc3c(Cl)ccc(Cl)c32)cc1 (stereo not drawn),inhibition,"[1]; at 0.5 µM, stronger effect = higher value",-20.8% (inactive)
same,inhibition,"[1]; measured here: combination with BGB IC20, at 0.005 µM",-14.2%
same,inhibition,"[1]; measured here: combination with BGB IC40, at 0.005 µM",-20.5%
same,inhibition,[1]; [16],-14.8%
same,inhibition,"[1]; measured here: combination with cisplatin, at 0.5 µM, stronger effect = higher value",-51.4%
same,inhibition,"[1]; measured here: combination with cisplatin, at 5 µM, stronger effect = higher value",10.7%
same,inhibition,"[2]; BGB combo, at 5 µM",63.6%
same,inhibition,[2]; at 0.5 µM,28.4% (inactive)
same,inhibition,"[2]; cisplatin combo, at 5 µM",59.7%
same,inhibition,[2]; [17],21.3%
same,inhibition,[2]; [18],16%
same,inhibition,"[2]; single agent, at 5 µM",93.1%
same,inhibition,"[3]; BGB IC20 combo, at 0.005 µM",-4.85%
same,inhibition,"[3]; BGB IC40 combo, at 0.005 µM",-25.9%
same,inhibition,"[3]; BGB IC40 combo, at 0.05 µM",11.3%
same,inhibition,[3]; at 0.5 µM,-24.6% (inactive)
same,inhibition,"[3]; cisplatin combo, at 0.05 µM",8.85%
same,inhibition,"[3]; cisplatin combo, at 0.5 µM",-32.2%
same,inhibition,"[3]; cisplatin combo, at 5 µM",-25.3%
same,inhibition,"[3]; measured here: 5 uM single agent, at 5 µM",-28.8%
same,inhibition,[4]; at 0.5 µM,2.98% (inactive)
same,inhibition,[4]; [16],-32.3%
same,inhibition,[4]; [19],23.2%
same,inhibition,[4]; [20],27.4%
same,inhibition,[5]; at 0.5 µM,33.2% (inactive)
same,inhibition,"[5]; measured here: with BGB IC20, at 0.5 µM",33.1%
same,inhibition,"[5]; measured here: with BGB IC20, at 5 µM",64.4%
same,inhibition,"[5]; measured here: with cisplatin IC20, at 0.5 µM",11.7%
same,inhibition,"[5]; measured here: with cisplatin IC20, at 5 µM",63.8%
same,inhibition,"[5]; single agent, at 5 µM",88.4%
same,inhibition,[6]; at 0.5 µM,-4.98% (inactive)
same,inhibition,"[6]; measured here: combination with BGB at IC20, at 0.5 µM",4.02%
same,inhibition,"[6]; measured here: combination with cisplatin at IC20, at 0.5 µM",-4.5%
same,inhibition,[7]; at 0.5 µM,57.3% (inactive)
same,inhibition,"[7]; measured here: combo with BGB at IC20, at 0.5 µM",58.6%
same,inhibition,"[7]; measured here: combo with cisplatin at IC20, at 0.5 µM",55.7%
same,inhibition,[8]; at 0.5 µM,11.3% (inactive)
same,inhibition,"[8]; measured here: inhibition with BGB combination, at 0.05 µM",-8.43%
same,inhibition,"[8]; measured here: inhibition with cisplatin combination, at 0.05 µM",-6.45%
same,inhibition,[9]; at 0.5 µM,-4.47% (inactive)
same,inhibition,[9]; [19],-11.7%
same,inhibition,[9]; [20],-26.3%
same,inhibition,[10]; at 0.5 µM,2.68% (inactive)
same,inhibition,"[10]; measured here: BGB combination, at 0.5 µM",-5.4%
same,inhibition,"[10]; measured here: BGB combination, at 5 µM",40.2%
same,inhibition,"[10]; measured here: cisplatin combination, at 0.5 µM",-2.19%
same,inhibition,"[10]; measured here: cisplatin combination, at 5 µM",64.3%
same,inhibition,"[11]; BGB combination, concentration series, at 5 µM",47.8%
same,inhibition,[11]; at 0.5 µM,14.6% (inactive)
same,inhibition,"[11]; cisplatin combination, concentration series, at 5 µM",51.1%
same,inhibition,[12],9.33% (inactive)
same,inhibition,[12]; measured here: combo with BGB IC20,10.9%
same,inhibition,[12]; measured here: combo with cisplatin IC20,2.7%
same,inhibition,[13]; at 0.5 µM,-18.2% (inactive)
same,inhibition,"[13]; cisplatin combination, at 0.5 µM",1.77%
same,inhibition,"[13]; cisplatin combination, at 5 µM",10.6%
same,inhibition,"[13]; measured here: BGB IC40 combination 0.05 uM, at 0.05 µM",2.03%
same,inhibition,"[13]; single agent, at 5 µM",40.8%
same,inhibition,[14]; at 0.5 µM,-4.73% (inactive)
same,inhibition,"[14]; cisplatin combo, at 5 µM",26.4%
same,inhibition,"[14]; measured here: BGB IC40 combination, at 0.05 µM",-41.1%
same,inhibition,[14]; [19],6.7%
same,inhibition,"[14]; single agent, at 5 µM",24.9%
same,inhibition,[15]; at 0.5 µM,0.14% (inactive)
same,inhibition,[15]; [17],16.2%
same,inhibition,[15]; [18],-10.3%
same,inhibition,"[15]; single agent, at 0.05 µM",-6.9%
same,inhibition,"[15]; single agent, at 5 µM",77.7%
